Among the data in PubChem BioAssay (NCI) are growth inhibition values, retold here.

This is part of a sample that, as a whole, favours compounds with a hit. Of some 79,000 tested, about 15% had one in any assay. Unmarked numbers belong to inactive results. Active and inactive are the calls of the source. Cut-off read from the data, not from the text of the source: active = growth inhibition above about 70%; inactive = the rest.

This experiment is described as follows: NCI Yeast Anticancer Drug Screen. Data for the rad50 strain (AID 155).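 Note: 0% = growth of vehicle-only cultures of the same strain.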 As to conditions: S. cerevisiae rad50 strain growth inhibition, hits give high values. The protocol:
Growth inhibition of yeast strains with defined genetic alterations is measured as a screen for potential anti-cancer activity. Selected strains with alterations in DNA damage repair or cell cycle control were exposed to compounds and growth inhibition was measured relative to vehicle treated controls. The strain used in this assay is rad50

The mark [1] stands for this setting: at 5.0 µM (retest, dose inferred, filed as 0.5).
[2] abbreviates: at 50.0 µM (retest, dose inferred, filed as 5.0).

As to `CCOC(=O)c1cnc2cc(C(F)(F)F)ccc2c1N=[N+]=[N-]`, the growth inhibition runs as follows: (at 1.2 µM) 8%; (at 3.7 µM) 25%; under setting [1], 7%; (at 11.0 µM) 23%; (at 33.0 µM) 50%; under setting [2], 20%. Also, the growth inhibition by setting is: (at 50.0 µM) 44.4%; (at 100.0 µM) 83% (active).
As for `Cc1ccc(CSC(N)=Nc2ccccc2)cc1C`, the growth inhibition (at 1.2 µM) is 9%; the growth inhibition (at 3.7 µM) is 5%; the growth inhibition under setting [1] is 5%; the growth inhibition (at 11.0 µM) is 14%; the growth inhibition (at 33.0 µM) is 22%; the growth inhibition under setting [2] was 40%. Besides, the growth inhibition by setting is: (at 50.0 µM) 61.5%; (at 100.0 µM) 30%.
As for `OC1CSCCCSCCSCCCSC1`, the growth inhibition is -28% (at 1.2 µM); -27% (at 3.7 µM); -11% under setting [1]; -3% (at 11.0 µM); -2% (at 33.0 µM); -14% under setting [2]. Further, the growth inhibition reads like this: (at 50.0 µM) 12.3%; (at 100.0 µM) -25%.
As to `CC1=C(C)Cc2c(O)ccc(O)c2C1`, the growth inhibition (at 1.2 µM) is 1%; the growth inhibition (at 3.7 µM) is 17%; the growth inhibition under setting [1] is -9%; the growth inhibition (at 11.0 µM) was 38%; the growth inhibition (at 33.0 µM) was 33%; the growth inhibition under setting [2] is 99% (active). Besides, the growth inhibition is, setting by setting: (at 50.0 µM) 94.5% (active); (at 100.0 µM) 93% (active).
Regarding `CCN(CC)CCC(=O)c1ccc(Oc2ccc(F)cc2)cc1`, the growth inhibition is, setting by setting: (at 1.2 µM) -5%; (at 3.7 µM) -21%; under setting [1], 46%; (at 11.0 µM) -17%; (at 33.0 µM) 2%; under setting [2], 82% (active). Also, the growth inhibition (at 50.0 µM) is 57% and the growth inhibition (at 100.0 µM) was 87% (active).
